Test results as given in PubChem BioAssay (NCATS).
Several values for one entry are separate records, joined by “and”; a condition that tells them apart may be missing. Identical values can stand only once. Inconclusive results are not listed. Activity calls are given as the source filed them. Calls follow the shape of the dose curve; as a rule, active = well fitted curve in the direction sought with a large enough effect; inconclusive = small, poorly fitted or top-dose-only effect, or another doubt; inactive = no such curve, though single readings can be large; an effect the other way counts as inactive or inconclusive.

Key:
[1] = Viability qHTS for spleen associated tyrosine kinase inhibitor (SYKi) drug resistant MV4-11 cells (AID 1963824); details: SYKi-resistant MV4-11 viability, CellTiter-Glo, 72 h; series mostly up to 45 µM; also: nearly all actives have a fitted effect of over 35% in size
Outline: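 SYK inhibitor-resistant MV4-11 AML cells, 500 per well, added to predispensed compounds and incubated 72 hr at 37 C, 5% CO2. Viability measured by CellTiter-Glo luminescence after 10 min at room temperature.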

[2] = Quantitative highthroughput screen to assess conditional lethalithy of NOMO1 cells grown in RPMI1640 with untreated serum (RPMI+s) (AID 1963876); details: NOMO1 AML cells in RPMI+serum, CellTiter-Glo viability, 48 h; series mostly up to 45.8 µM; also: nearly all actives have a fitted effect of over 35% in size;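 as to Viability: 100% = DMSO wells and 0% = empty wells without cells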
Outline: (§1)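 Each medium arm—HPLM with 10% dialyzed FBS, or RPMI1640 with 5 mM glucose and 10% untreated or dialyzed FBS—was screened against an 11-point, 3-fold compound titration for 48 h at 37 °C, with CellTiter-Glo luminescence as endpoint.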

[3] = Quantitative highthroughput screen to assess conditional lethalithy of NOMO1 cells grown in RPMI1640 with dialyzed fetal bovine serum (RPMI+ds) (AID 1963877); details: NOMO1 in RPMI+dialyzed FBS viability, ATP luminescence, 48 h; series mostly up to 45.8 µM; also: nearly all actives have a fitted effect of over 30% in size;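 as to Viability: 100% = DMSO control wells and 0% = empty wells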
Outline: as §1

[4] = Quantitative highthroughput screen to assess conditional lethalithy of NOMO1 cells grown in Human Plasma-Like Medium with dialyzed fetal bovine serum (HPLM+ds) (AID 1963878); details: NOMO1 AML cells in HPLM+ds, CellTiter-Glo viability, 48 h; series mostly up to 45.8 µM; also: nearly all actives have a fitted effect of over 35% in size;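 as to Viability: 100% = DMSO wells and 0% = empty wells on each plate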
Outline: as §1

[5] = Quantitative highthroughput screen to assess conditional lethalithy of P12 Ichikawa cells grown in Human Plasma-Like Medium with dialyzed fetal bovine serum (HPLM+ds) (AID 1963879); details: ATP luminescence, 48 h; Potency: viability; series mostly up to 45.8 µM; also: nearly all actives have a fitted effect of over 35% in size
Outline: as §1

[6] = Quantitative highthroughput screen to assess conditional lethalithy of P12 Ichikawa cells grown in RPMI1640 with dialyzed fetal bovine serum (RPMI+ds) (AID 1963880); details: ATP luminescence, 48 h; Potency: P12-Ichikawa viability; series mostly up to 45.8 µM; also: nearly all actives have a fitted effect of over 35% in size;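 as to Viability: 100% = DMSO wells and 0% = empty wells on each plate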
Outline: as §1

[7] = Quantitative highthroughput screen to assess conditional lethalithy of P12 Ichikawa cells grown in RPMI1640 with untreated serum (RPMI+s) (AID 1963881); details: ATP luminescence, 48 h; Potency: viability; series mostly up to 45.8 µM; also: nearly all actives have a fitted effect of over 35% in size;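 as to Viability: 100% = DMSO wells and 0% = empty wells without cells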
Outline: as §1

[8] = Quantitative highthroughput screen to assess conditional lethalithy of SEM cells grown in Human Plasma-Like Medium with dialyzed fetal bovine serum (HPLM+ds) (AID 1963882); details: SEM B-ALL cells in HPLM+ds, CellTiter-Glo viability, 48 h; series mostly up to 45.8 µM; also: nearly all actives have a fitted effect of over 35% in size
Outline: as §1

[9] = Quantitative highthroughput screen to assess conditional lethalithy of SEM cells grown in RPMI1640 with unreated serum (RPMI+s) (AID 1963883); details: SEM B-ALL cells, CellTiter-Glo viability, 48 h; series mostly up to 45.8 µM; also: nearly all actives have a fitted effect of over 35% in size;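 as to Viability: 100% = DMSO wells and 0% = empty wells without cells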
Outline: as §1

[10] = Quantitative highthroughput screen to assess conditional lethalithy of SEM cells grown in RPMI1640 with dialyzed fetal bovine serum (RPMI+ds) (AID 1963884); details: SEM B-ALL cells, RPMI+dialyzed FBS, CellTiter-Glo viability, 48 h; series mostly up to 45.8 µM; also: nearly all actives have a fitted effect of over 35% in size;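 as to Viability: 100% = DMSO control wells and 0% = empty wells without cells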
Outline: as §1

[11] = Cellular viability qHTS for adrenocortical cancer (ACC) cell line SW-13 (AID 1963989); details: SW-13 ACC cells viability, CellTiter-Glo, 48 h; activity (max response): active compounds read low; also: nearly all actives have a fitted effect of over 65% in size;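 as to activity (max response): cells grown in serum-free medium with ITS supplement; % is scaled to controls: 0 for no effect and ±100 for the full control effect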
Outline: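 SW-13 cells in ITS-supplemented serum-free DMEM were plated overnight, then exposed for 48 h at 37C to compound titrations (up to 46 uM final). Viability was read by CellTiter-Glo luminescence; four-parameter logistic fits gave IC50 and efficacy.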

[12] = Cellular viability qHTS for adrenocortical cancer (ACC) cell line NCI-H295R (AID 1963990); details: CellTiter-Glo ATP luminescence, 48 h; series mostly up to 46.1 µM; also: nearly all actives have a fitted effect of over 60% in size
Outline: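 Luminescent ATP read-out (CellTiter-Glo, 20 min RT) after 48 h drug exposure of NCI-H295R cells; a titration up to 46 uM final. Data normalized to doxorubicin (100% inhibition) and DMSO (0%); 4-parameter fit gives IC50, max response.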
Potency is read from the fitted curve at half-maximal effect.

CC1=C(C(=O)O)N2C(=O)[C@@H](NC(=O)[C@H](N)C3=CCC=CC3)[C@H]2SC1
inactive: Potency [1] | Potency [2] | Potency [3] | Potency [4] | Potency [5] | Potency [6] | Potency [7] | Potency [8] | Potency [9] | Potency [10] | activity (max response) [11] -13.1% | Potency [12]

O=C(O)CCc1ccc(NCc2cccc(Oc3ccccc3)c2)cc1
active: Potency [1] 16.4 µM
inactive: Potency [2] | Potency [3] | Potency [4] | Potency [5] | Potency [6] | Potency [7] | Potency [9] | activity (max response) [11] -8.89% | Potency [12]

CO[C@H]1C=CO[C@@]2(C)Oc3c(C)c(O)c4c(O)c(c5c(c4c3C2=O)NC2(CCN(CC(C)C)CC2)N=5)=NC(=O)C(C)=CC=C[C@H](C)[C@H](O)[C@@H](C)[C@@H](O)[C@@H](C)[C@H](OC(C)=O)[C@H]1C
active: Potency [1] 18.4 µM
inactive: Potency [2] | Potency [3] | Potency [4] | Potency [5] | Potency [7] | Potency [8] | Potency [9] | Potency [10]

C[C@H](c1ccc(F)cc1CCCC(=O)O)N(c1cc(F)ccc1F)S(=O)(=O)c1ccc(Cl)cc1
active: Potency [1] 18.6 µM
inactive: Potency [2] | Potency [3] | Potency [4] | Potency [5] | Potency [6] | activity (max response) [11] -23.1% | Potency [12]

C[C@@H]1COCCN1c1cc(C2(S(C)(=N)=O)CC2)nc(-c2ccnc3[nH]ccc23)n1 (stereo partly drawn)
active: Potency [1] 1.18 µM and 2.59 µM | Potency [2] 4.67 µM | Potency [3] 2.95 µM | Potency [4] 1.17 µM | Potency [5] 4.17 µM | Potency [6] 2.95 µM | Potency [7] 4.67 µM | Potency [9] 1.17 µM | Potency [12] 3.98 µM

CC(C)(O)CCc1ccc(OCc2cc(-c3cccc(OC(F)F)c3)c3ncccc3c2)cc1
active: Potency [1] 16.6 µM | Potency [12] 25.1 µM
inactive: Potency [2] | Potency [3] | Potency [4] | Potency [5] | Potency [6] | Potency [7] | Potency [8] | Potency [9] | Potency [10]

CCOC(=O)N1CCC(=C2c3ccc(Cl)cc3CCc3cccnc32)CC1
inactive: Potency [2] | Potency [3] | Potency [4] | Potency [5] | Potency [6] | Potency [7] | Potency [8] | Potency [9]
active: Potency [1] 8.41 µM | Potency [10] 11.8 µM | Potency [11] 4.61 µM

CN(C)c1ccc2nc3ccc(=[N+](C)C)cc-3sc2c1
active: Potency [1] 372 nM and 841 nM | Potency [2] 8.33 µM | Potency [3] 6.62 µM | Potency [4] 8.33 µM | Potency [5] 5.26 µM | Potency [6] 7.43 µM | Potency [7] 5.9 µM | Potency [8] 9.35 µM | Potency [11] 7.08 µM and 4.11 µM | Potency [12] 8.91 µM and 8.2 µM

N#CC1(c2cccc(C(=O)Nc3cc(Oc4ccc5nc(NC(=O)C6CC6)sc5n4)ccc3F)c2Cl)CC1
active: Potency [1] 0.58 µM | Potency [2] 3.72 µM | Potency [3] 2.09 µM | Potency [4] 1.32 µM | Potency [5] 5.9 µM | Potency [6] 2.64 µM | Potency [7] 5.26 µM | Potency [9] 3.72 µM

CCCCc1ccc(NS(=O)(=O)c2ccc(C)c(C(=O)N3CCN(c4cccc(C)c4C)CC3)c2)cc1
active: Potency [1] 42.8 µM | Potency [12] 44.7 µM
inactive: Potency [2] | Potency [3] | Potency [4] | Potency [5] | Potency [6] | Potency [7] | Potency [8] | Potency [9] | Potency [10]

C=Cc1c(C)c2cc3nc(cc4[nH]c(cc5nc(cc1[nH]2)C(C)=C5CCC(=O)O)c(CCC(=O)OC)c4C)[C@@]1(C)C3=CC=C(C(=O)OC)[C@H]1C(=O)OC
inactive: Potency [5] | Potency [6] | Potency [8] | Potency [9] | Potency [10]
active: Potency [1] 7.42 µM | Potency [2] 14.8 µM | Potency [3] 13.2 µM | Potency [4] 14.8 µM | Potency [7] 14.8 µM

CCC(C)N(C)C(=O)c1cc2ccccc2c(-c2ccccc2Cl)n1 (stereo not drawn)
active: Potency [1] 18.6 µM
inactive: Potency [2] | Potency [3] | Potency [4] | Potency [5] | Potency [6] | Potency [7] | Potency [8] | Potency [9] | activity (max response) [11] -6.79%

O=C(Nc1cc(Cl)cc2c1[nH]c1cnccc12)c1cccnc1
inactive: Potency [2] | Potency [3] | Potency [4] | Potency [5] | Potency [6] | Potency [7] | Potency [8] | activity (max response) [11] 7.23% | Potency [12]
active: Potency [1] 3.55 µM

CC(C)c1nn(-c2c(Cl)cccc2Cl)c2nc(Cc3ccc(OCCO)cc3)[nH]c(=O)c12
active: Potency [1] 0.0206 µM | Potency [2] 0.118 µM | Potency [3] 0.105 µM | Potency [4] 0.118 µM | Potency [5] 0.166 µM | Potency [7] 0.148 µM | Potency [8] 0.105 µM | Potency [11] 0.0501 µM | Potency [12] 0.1 µM

COc1cc(OC)c(NC(=O)Nc2cc(C)on2)cc1Cl
inactive: Potency [2] | Potency [3] | Potency [4] | Potency [5] | Potency [6] | Potency [7] | Potency [9] | Potency [10] | Potency [12]
active: Potency [1] 6.61 µM
